# Assay outcomes: PubChem BioAssay, several laboratories
# HGIII-sPLA2 inh: Inhibits HGIII-sPLA2 liposome hydrolysis, primary screen. actives 0.56% (n = 370,000). QFRET BODIPY PC-A2 liposome hydrolysis, fluorescence. AID 743126. inhibition, % at 12.2 µM. Q9NZ20;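 active means inhibition above mean plus 3 SD of compounds lying within the high and low control bounds, cut at about 19% in these data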;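 further: 0% = median of test compound wells and 100% = no enzyme DMSO wells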
# NR3A LBD binder: NR3A (human) ligand-binding domain modulation; AID 1259313; actives 2.5% (n = 340,000); NR3A LBD differential scanning fluorimetry, Tm shift; 0% = protein alone, 100% = glycine-bound protein; Tm shift relative to glycine control, % at 25 µM;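 active means melting temperature shift of at least 10% of the positive control shift, at one fixed dose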
# FAS TE block: inhibitors of human fatty acid synthase thioesterase domain; P49327; recombinant FAS-TE, OMFH fluorogenic substrate, fluorescence endpoint; inhibition, % at 15 µM; actives 0.67% (n = 360,000); AID 602261;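 active means compounds whose normalised, plate-corrected inhibition of enzyme fluorescence in the single-dose primary screen is 50% or more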;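 further: 0% = DMSO with enzyme and 100% = substrate without enzyme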
# ADAM10 inh: inhibits human ADAM10; O14672; recombinant ADAM10, EDANS/DABCYL FRET peptide cleavage, 3 h; inhibition, % at 7 µM; actives 0.62% (n = 370,000); AID 720582;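 active means inhibition above a per-campaign cutoff equal to the mean of compounds falling between control-based bounds plus 3 SD, cut at about 20% in these data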;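 further: 0% = DMSO wells while the 100% control is not disclosed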
# Target sequence (O14672 214-748 limits assumed): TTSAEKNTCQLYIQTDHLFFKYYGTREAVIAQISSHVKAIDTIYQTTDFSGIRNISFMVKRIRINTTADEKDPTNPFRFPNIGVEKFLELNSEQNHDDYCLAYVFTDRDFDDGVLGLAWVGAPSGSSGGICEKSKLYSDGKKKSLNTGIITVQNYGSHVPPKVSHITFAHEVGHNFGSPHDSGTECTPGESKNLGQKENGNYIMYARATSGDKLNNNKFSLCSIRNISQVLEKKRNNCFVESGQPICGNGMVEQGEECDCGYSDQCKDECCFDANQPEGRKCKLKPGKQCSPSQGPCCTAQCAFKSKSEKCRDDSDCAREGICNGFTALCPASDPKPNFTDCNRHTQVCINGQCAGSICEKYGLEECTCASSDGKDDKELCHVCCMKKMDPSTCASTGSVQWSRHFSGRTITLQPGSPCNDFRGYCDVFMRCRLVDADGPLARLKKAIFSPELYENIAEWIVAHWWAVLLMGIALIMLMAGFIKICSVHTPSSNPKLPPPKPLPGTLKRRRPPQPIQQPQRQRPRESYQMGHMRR
# ADAM17 inh: ADAM17 inhibition, QFRET primary screen; inhibition, % at 6.95 µM; P78536; actives 0.83% (n = 370,000); AID 720648; recombinant ADAM17, EDANS/DABCYL FRET peptide cleavage;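 active means inhibition above the mean of compounds lying between control limits plus 3 SD, set per campaign, cut at about 8.5% in these data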;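 further: 0% = DMSO-only wells as the low control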
# ADAM10 confirm: confirmation of inhibitors of human ADAM10 | shares compounds with ADAM10 inh | ADAM10 QFRET peptide cleavage, EDANS fluorescence | inhibition, % at 6.95 µM | actives 1% (n = 2,100) | AID 743208;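 active means inhibition above about 20% chosen separately for each screening run, limit read from the data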;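 further: 0% = DMSO wells and 100% = marimastat wells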
# ADAM17 counter: counter-screen for ADAM10 exosite inhibitors: inhibitors of human ADAM17; shares compounds with ADAM10 inh; ADAM17 QFRET peptide cleavage, EDANS fluorescence; inhibition, % at 6.95 µM; actives 0.5% (n = 2,100);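 active means mean triplicate inhibition above the solvent-only control wells' mean plus 3 SD, cut at about 12% in these data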;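 further: 0% = DMSO wells and 100% = marimastat wells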
# ADAM10 ctr: inhibits human ADAM10 in ADAM17 exosite counter-screen | recombinant ADAM10, EDANS/DABCYL FRET peptide cleavage, 3 h | actives 47% (n = 2,900) | shares compounds with ADAM17 inh | inhibition, % at 6.95 µM;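 active means mean inhibition over the triplicate runs exceeds the activity threshold set in the earlier primary screen, cut at about 20% in these data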;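 further: 0% = DMSO wells and 100% = marimastat wells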
# ADAM17 confirm: human ADAM17 inhibition, confirmation. shares compounds with ADAM17 inh. recombinant ADAM17, EDANS/DABCYL QFRET peptide cleavage. inhibition, % at 6.95 µM. actives 65% (n = 2,900). AID 743257;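 active means mean inhibition across replicates above the hit cutoff set in the primary screen, cut at about 8.5% in these data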;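 further: 0% = DMSO wells and 100% = marimastat wells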
# Active calls of the source: *; · = no result shown. A selection: hits, their analogues and other compounds. The true share with any hit is near 4.3%.
SMILES,HGIII-sPLA2 inh,NR3A LBD binder,FAS TE block,ADAM10 inh,ADAM17 inh,ADAM10 confirm,ADAM17 counter,ADAM10 ctr,ADAM17 confirm
CC(C)(C)S(=O)N1Cc2cc(C(=O)NCC(F)(F)F)nc(-c3cccc(-c4cccc(F)c4)c3)c2[C@@H]1CCO (some centres not stated),-7,·,17,27*,15*,0,0,11,6
COc1ccc(NS(=O)(=O)c2cccc(NC(=O)CCC(=O)c3ccc(Cl)cc3)c2)cc1,-58,26*,25,30*,14*,7,2,34*,19*
O=[N+]([O-])c1ccc(S(=O)(=O)Nc2ccc(-c3csc(-c4ccccc4)n3)cc2)cc1,-99,·,·,34*,17*,12,4,34*,17*
Cc1ccc(-c2cc(-c3ccccc3[N+](=O)[O-])[nH]n2)c(O)c1,-25,2,6,11,4,·,·,·,·
C[C@H]1CN(C(=O)OC(C)(C)C)CCN1c1ccc(N2CC[C@H](O)C2)c(C#N)c1,10,·,·,-59,-14,·,·,·,·
C=CC[C@H](CC(=O)N(CCO)Cc1ccccc1)C(=O)N[C@@H](COC(=O)[C@@H](CC=C)CC(=O)OC(C)(C)C)Cc1c[nH]c2ccccc12,-64,-11,17,37*,21*,3,1,29*,15*
Cc1ccc(-n2c(Cc3cccs3)nnc2SCC(=O)Nc2cccc3ccccc23)cc1,-11,·,·,26*,11*,8,2,16,8
COc1cc(NC(=O)CSc2nc3[nH]ncc3c(=O)n2-c2ccc(Cl)cc2)cc(OC)c1,-14,13*,-69,31*,12*,3,1,26*,13*
O=C(OCC#CCSc1nnc(-c2cccc3ccccc23)o1)C1CCCC1,-8,·,·,-43,-11,·,·,·,·
CCOC(=O)Cc1csc(NC(=O)c2ccc(Cl)s2)n1,-1,2,1,7,-3,·,·,·,·
Cc1ccc(-c2cc(-c3ccccc3Cl)[nH]n2)c(O)c1,-37,12*,21,24*,9.5*,6,2,15,9.1*
Cc1ccc(S(=O)(=O)N(C)C)cc1NC(=O)COC(=O)CCC1CCCC1,-3,-1,2,1,-1,·,·,·,·
COC(=O)[C@]12C[C@H](CC(=O)NCc3ccc(OC)c(OC)c3)C(=O)N(Cc3ccc4c(c3)OCO4)C1=C[C@H](COCc1ccccc1)O[C@@H]2C,-11,·,·,4,-2,·,·,·,·
CCc1nc2ccc(C(=O)Nc3ccc(OC)c(OC)c3)cn2c1N(CC)Cc1cccc(Br)c1,-16,·,14,26*,12*,11,4,11,9.8*
COC(=O)[C@]12C[C@H](CC(=O)NCCCCc3ccccc3)C(=O)N(CCc3ccc(OC)c(OC)c3)C1=C[C@H](C(C)(C)C)O[C@@H]2C,-18,·,·,27*,9.0*,6,2,24*,13*
Cc1ccccc1-c1cc(-c2ccccc2O)n[nH]1,-25,-5,-10,24*,11*,3,1,14,10.0*
CCc1c(C#N)c(SCCC(=O)Nc2ccc(F)cc2)nc2c1C(=O)CC(C)(C)C2,-19,2,30,31*,10.0*,6,2,33*,13*
O=C(c1ccc(C(F)(F)F)cc1)N1CCC(=O)N([C@H](COCc2ccc(C(F)(F)F)cc2)Cc2ccccc2)CC1,-2,·,25,28*,12*,8,2,28*,16*
